SMILES strings stand for the structures. This is part of a sample that, as a whole, favours compounds with a hit. Of some 79,000 tested, about 15% had one in any assay. Unmarked numbers belong to inactive results. Activity calls are given as the source filed them. Cut-off read from the data, not from the text of the source: active = growth inhibition above about 70%; inactive = the rest.

The nature of assay [1]: NCI Yeast Anticancer Drug Screen. Data for the rad50 strain (AID 155).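 Note: 0% = growth of vehicle-only cultures of the same strain.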 Particulars: S. cerevisiae rad50 strain growth inhibition; at 50.0 µM; active compounds read high. The procedure, abridged:
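DNA repair mutant yeast, compound exposure, growth read-out; inhibition is taken relative to vehicle.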

Assay [2] is described as follows: NCI Yeast Anticancer Drug Screen. Data for the mec2-1 strain (AID 157). Particulars: S. cerevisiae mec2-1 strain, at 50.0 µM, active compounds read high. The procedure, abridged: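 Each compound was tested on mec2-1 yeast, a strain altered in DNA damage repair or cell cycle control. Growth inhibition is reported relative to vehicle.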
Assay [3] in a line: NCI Yeast Anticancer Drug Screen. Data for the sgs1 mgt1 strain (AID 161).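 Note: 0% = growth of cultures given vehicle only.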 Particulars: S. cerevisiae sgs1 mgt1 strain, at 50.0 µM, active compounds read high. The procedure, abridged:
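Test agents were incubated with a DNA-repair-mutant yeast strain. Growth was then read and compared against vehicle-treated controls.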

A short description of assay [4]: NCI Yeast Anticancer Drug Screen. Data for the cln2 rad14 strain (AID 165).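 Note: 0% = growth equal to vehicle treated cultures.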 Particulars: S. cerevisiae cln2 rad14 strain, at 50.0 µM, active compounds read high. In short, it runs like this:
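Test compounds were added to cln2 rad14 yeast cultures; inhibition of growth was then determined by comparison with vehicle treatment.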

Assay [5] is described as follows: NCI Yeast Anticancer Drug Screen. Data for the bub3 strain (AID 167). Particulars: S. cerevisiae bub3 mutant strain, at 50.0 µM, active compounds read high. In short, it runs like this: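 In this screen, a yeast mutant lacking normal mitotic checkpoint function is challenged with compound. Relative growth versus vehicle gives the inhibition value.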
The nature of assay [6]: NCI Yeast Anticancer Drug Screen. Data for the mlh1 rad18 strain (AID 175). Particulars: S. cerevisiae mlh1 rad18 strain growth inhibition; at 50.0 µM; active compounds read high. In short, it runs like this: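 Inhibition values reflect reduced growth of mutant yeast versus vehicle-treated controls following compound exposure; the mutations affect DNA damage repair.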

As for `O=C(CC[n+]1ccccc1)Nc1ccc(F)cc1F`, the growth inhibition was 11.4% in assay [1]; -1.55% in assay [2]; 26.1% in assay [3]; 20.9% in assay [4]; 33.6% in assay [5]; 17.3% in assay [6].
In the case of `c1ccc2c(c1)CCCN2c1ncnc2ccccc12`, the growth inhibition in assay [1] is -10.2%; in assay [2], -8.45%; in assay [3], -2.8%; in assay [4] it was -62.6%; in assay [5], 15.6%; in assay [6], -7.4%.
`CCS(=O)(=O)/C=C/c1ccco1`: the growth inhibition in assay [1] is 28.3%; in assay [2] it was -18.6%; in assay [3], 5.45%; in assay [4] it was -36.9%; in assay [5], 19.6%; in assay [6] it was -14.9%.
In the case of `C(/C=C/c1ccccc1)=C1SCCCS1`, the growth inhibition in assay [1] was 0.55%; in assay [2], -7.6%; in assay [3] it was -4.7%; in assay [4], -18.9%; in assay [5], -2.15%; in assay [6], -4.6%.
Regarding `CCS(=O)(=O)CC(C)O` (configuration not stated), the growth inhibition in assay [1] is 13.7%; in assay [2] it was -11.3%; in assay [3], -4.2%; in assay [4] it was 10.1%; in assay [5], 11%; in assay [6] it was -7.95%.
`Nc1[nH]c(=S)nc2nc3c(c(-c4ccccc4)c12)CCCC3`: the growth inhibition is -45.9% in assay [1]; -13.5% in assay [2]; 6.95% in assay [3]; -3.05% in assay [4]; -13.6% in assay [5]; -14.4% in assay [6].
As to `Cn1c(CBr)nc2c1C(=O)c1nc[nH]c(=O)c1C2=O`, the growth inhibition in assay [1] is 32%; in assay [2], 0.55%; in assay [3], 37.6%; in assay [4], 11.8%; in assay [5], 3.4%; in assay [6], 31.6%.
For the molecule `C[n+]1ccccc1/C=C/c1cccc([N+](=O)[O-])c1`, the growth inhibition is -17.6% in assay [1]; -2.7% in assay [2]; -1.3% in assay [3]; -28.8% in assay [4]; 7.8% in assay [5]; 1.9% in assay [6].
In the case of `COc1cc(C=O)c([N+](=O)[O-])cc1OC`, the growth inhibition is 14.2% in assay [1]; -20.7% in assay [2]; 18.2% in assay [3]; 20.9% in assay [4]; -8.5% in assay [5]; -8.85% in assay [6].
For `CCOC(=O)c1ccccc1S(=O)(=O)c1ccccc1C(=O)OCC`, the growth inhibition in assay [1] was 1.4%; in assay [2], 16.9%; in assay [3] it was 9.85%; in assay [4], 11.2%; in assay [5], 5.2%; in assay [6] it was 10.4%.
On to `CC(C)(C)c1onc2c1C(=O)c1ccccc1-2`, for which the growth inhibition in assay [1] is -3.7%; in assay [2], -2.55%; in assay [3], 1.35%; in assay [4], -5.9%; in assay [5], 25.9%; in assay [6], -2.75%.
Regarding `C(#CC[P+](c1ccccc1)(c1ccccc1)c1ccccc1)C[P+](c1ccccc1)(c1ccccc1)c1ccccc1`, the growth inhibition in assay [1] was -24.1%; in assay [2], -16.4%; in assay [3] it was 0.2%; in assay [4], 3.55%; in assay [5], -5.4%; in assay [6] it was -10.4%.
In the case of `CC(C)(C)c1cc(Br)c(O)c(CN(Cc2cc(C(C)(C)C)cc(Br)c2O)C2CCCCC2)c1`, the growth inhibition in assay [1] is 16.1%; in assay [2] it was -24.9%; in assay [3] it was -34.2%; in assay [4], -14.2%; in assay [5] it was -35.2%; in assay [6] it was 1.35%.
As to `O=C1NC(=S)S/C1=C/c1cn(-c2ccccc2)nn1`, the growth inhibition was 17.4% in assay [1]; 3.15% in assay [2]; -5.05% in assay [3]; -18.2% in assay [4]; 1.75% in assay [5]; 10.6% in assay [6].
Regarding `CC(=O)On1c(-c2ccccc2-c2nc3ccccc3n2OC(C)=O)nc2ccccc21`, the growth inhibition in assay [1] was 10%; in assay [2], 14.4%; in assay [3] it was 13.4%; in assay [4], 8.9%; in assay [5] it was -5.05%; in assay [6], 2.75%.
Take `c1ccc(CSc2ncnc3oc(-c4ccccc4)nc23)cc1`: the growth inhibition in assay [1] was 22.5%; in assay [2], 17.2%; in assay [3] it was 13.6%; in assay [4] it was 11.2%; in assay [5], 24%; in assay [6], 16.4%.
With `CCN(CC)CCN1Cc2ccccc2C1`, the growth inhibition in assay [1] is -4.8%; in assay [2], 3.85%; in assay [3] it was -1.7%; in assay [4] it was -14.1%; in assay [5], 7.4%; in assay [6], 2.45%.
Consider `[Co+2].[NH-]C(Cc1ccc(O)cc1)C(=O)O.[NH-]C(Cc1ccc(O)cc1)C(=O)O` (configuration not stated), for which the growth inhibition was 56.5% in assay [1]; 10.2% in assay [2]; 5.8% in assay [3]; 16.3% in assay [4]; 16% in assay [5]; 34% in assay [6].
Consider `O=c1ccc2cc(Br)ccc2o1`, for which the growth inhibition in assay [1] was 6.65%; in assay [2], 16.7%; in assay [3] it was 16.6%; in assay [4], -16.4%; in assay [5], 10.7%; in assay [6], 4.35%.
Turning to `CN(C)c1nc(N)nc(CS)n1`, the growth inhibition in assay [1] is 10.8%; in assay [2], 10.4%; in assay [3], -9.05%; in assay [4] it was 10.3%; in assay [5], -4.15%; in assay [6], -39.5%.
With `COc1ccc2nc3cc(Cl)ccc3c(NN3CCN(CCO)CC3)c2c1`, the growth inhibition is -24.1% in assay [1]; -7.9% in assay [2]; -20.1% in assay [3]; 0.25% in assay [4]; 2.3% in assay [5]; -3.6% in assay [6].
With `O=C(O)c1cc(C2CC2)nc2ccccc12`, the growth inhibition is -1% in assay [1]; 1.6% in assay [2]; 0.55% in assay [3]; -0.95% in assay [4]; -14.6% in assay [5]; 24.6% in assay [6].
Take `C=C1CC(C)(COc2ccc3c(C)cc(=O)oc3c2)OC1=O` (configuration not stated): the growth inhibition is 52.9% in assay [1]; 46.1% in assay [2]; 47.8% in assay [3]; 48.5% in assay [4]; 20.4% in assay [5]; 54.5% in assay [6].
Turning to `Cc1ccc(N=Nc2c(O)c(S(=O)(=O)O)cc3cc(S(=O)(=O)O)ccc23)c(C)c1`, the growth inhibition in assay [1] was 8.55%; in assay [2], -19.6%; in assay [3], -13.8%; in assay [4], 6.3%; in assay [5], -14%; in assay [6], 2.55%.
Take `C[Si](C)(C)COC(N)=O`: the growth inhibition was -5.5% in assay [1]; 10.8% in assay [2]; -12.4% in assay [3]; 8.1% in assay [4]; 9.4% in assay [5]; 0.45% in assay [6].
For `CCOC(=O)CCC1(CCC(=O)OCC)c2ccccc2-c2ccccc21`, the growth inhibition in assay [1] was 3.65%; in assay [2], 9%; in assay [3] it was -1.85%; in assay [4], -7.15%; in assay [5], -3.75%; in assay [6], 13%.
As to `O=C1NC2(CCN(Cc3ccccc3)CC2)Nc2ccccc21`, the growth inhibition in assay [1] is -10.4%; in assay [2], 1.6%; in assay [3], -10.4%; in assay [4], -24.1%; in assay [5], 2.8%; in assay [6], -6.75%.
Consider `CCCCCCCCCCCCCCCCS(=O)(=O)N/N=C(/c1ccc(OC)c(OC)c1)N1CCCCC1`, for which the growth inhibition was -24.9% in assay [1]; -28.8% in assay [2]; 8.6% in assay [3]; 1.45% in assay [4]; -18.1% in assay [5]; -7% in assay [6].
Take `COc1cccc(C=NC23CC4CC(CC(C4)C2)C3)c1`: the growth inhibition in assay [1] is -22.2%; in assay [2] it was -3.15%; in assay [3], 3.65%; in assay [4], -0.9%; in assay [5] it was 6.85%; in assay [6] it was -6.8%.
With `CCOc1ccccc1N1C(=O)C(=O)C(c2nc3ccccc3o2)C(=O)C1=O`, the growth inhibition is -8.75% in assay [1]; 4.3% in assay [2]; -8.4% in assay [3]; -15.9% in assay [4]; 2.55% in assay [5]; -3.2% in assay [6].
As to `O=C(Cl)c1cccc2c([N+](=O)[O-])cccc12`, the growth inhibition in assay [1] was -4.45%; in assay [2] it was 2.95%; in assay [3], -2.35%; in assay [4] it was -44%; in assay [5], -1.4%; in assay [6], 11.8%.
For `CCOC(=O)c1cnc2c(cnn2C(C)C)c1NN`, the growth inhibition in assay [1] is -15.6%; in assay [2] it was -9.05%; in assay [3] it was 48.2%; in assay [4] it was -23.9%; in assay [5] it was 53.4%; in assay [6] it was -15.4%.
Regarding `CCCCCCCCCCCC(=O)N/N=C(\C)c1cccc2ccccc12`, the growth inhibition in assay [1] was 86.8% (active); in assay [2], 84.2% (active); in assay [3], 94% (active); in assay [4] it was 59.8%; in assay [5], 43.8%; in assay [6], 84.2% (active).
In the case of `C=C1CCN(c2ccc([N+](=O)[O-])cc2)C1=O`, the growth inhibition was 0% in assay [1]; -11.2% in assay [2]; 4.05% in assay [3]; -37.6% in assay [4]; 10.3% in assay [5]; 10.3% in assay [6].
As to `Cc1cccc(NCc2ccccc2)c1`, the growth inhibition in assay [1] is 32.5%; in assay [2], 5.95%; in assay [3], 19.4%; in assay [4], -22.1%; in assay [5] it was 29.6%; in assay [6] it was 24.9%.
On to `N#CCCn1c2ccccc2c2ccccc21`, for which the growth inhibition in assay [1] was -6.45%; in assay [2], 27.5%; in assay [3], 2.95%; in assay [4], 26.5%; in assay [5] it was -1.65%; in assay [6] it was -0.5%.
For the molecule `Oc1c(Br)cc(Br)cc1/C=N/c1nc(-c2ccccc2)cs1`, the growth inhibition in assay [1] is 98.5% (active); in assay [2], 92.1% (active); in assay [3], 99% (active); in assay [4], 92.5% (active); in assay [5], 97.4% (active); in assay [6] it was 99% (active).

The values are drawn from PubChem BioAssay (NCI).
